# From PubChem BioAssay AID2125 (NMMLSC, 2009)
# Unmarked numbers belong to inactive results.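 Rule for the calls: active = combined score above 50, rising as EC50 falls below 10 µM and growth at top dose drops; inactive = the rest.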 Peptide text beside a SMILES is read from it. * marks the point of attachment. Cbz = O=C(OCc1ccccc1)*
# Test system: YE3961
# Assay: yeast strain panel proliferation effects – secondary panel, OD600, 26S proteasome disassembly project, profiling panel (AID 2125)
# Details: S. cerevisiae strain panel, growth OD600, 6-8 h, at 100 µM, active compounds read low
row,SMILES,percent response (growth) [%]
1,CC(C)C[C@@H](C=O)NC(=O)[C@H](CC(C)C)NC(=O)[C@H](CC(C)C)NC(=O)OCc1ccccc1 (Cbz-Leu-Leu-Leu-aldehyde),59
2,CC(=O)N1C(=O)C(=C2C=C(C)OC(C)=C2)c2ccccc21,78.5
